From PubChem BioAssay
A selection: hits, their analogues and other compounds. The true share with any hit is near 1.8%.
AGP1 TOR yeast: yeast TOR pathway AGP1-GFP modulation; GFP response vs DMSO, % at 10 µM; S. cerevisiae AGP1-GFP multiplex flow cytometry, 3 h; GFP as percent of DMSO wells; hit rate 0.02% among 320,000;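 active = GFP response relative to DMSO above a set limit, near screen average plus 3 SD, cut at about 150% in these data; inconclusive = fewer than 70 cells counted for the yeast strain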;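 also: median GFP channel fluorescence of the gated AGP1 strain per well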
Myeloid diff 2: myeloid differentiation induction; AID 624256; hit rate 1% among 360,000; ER-HoxA9 myeloid progenitors, lysozyme-GFP differentiation, flow cytometry; calls only at 10 µM;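 active = normalized GFP-positive differentiation at or above the plate's own cutoff, the solvent-only control mean plus 3 SD; inconclusive = no clear call, values can overlap the other calls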;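 also: cells exposed to compound for four days before flow analysis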
RPL19A TOR yeast: yeast TOR pathway RPL19A-GFP modulation. hit rate 0.3% among 330,000. S. cerevisiae RPL19A-GFP strain, flow cytometry, 3 h; stronger effect = lower value. AID 2025. percent response vs DMSO, % at 10 µM;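 active = percent response vs DMSO below 50%; inconclusive = fewer than 70 events counted for the yeast strain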;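 also: median channel GFP fluorescence of the barcoded RPL19A-GFP strain; ratio of sample median GFP to plate DMSO average so 100% = DMSO; lower means less RPL19A-GFP as with rapamycin TOR inhibition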
LAP4 TOR yeast: modulators of TOR pathway LAP4-GFP in S. cerevisiae; S. cerevisiae LAP4-GFP multiplex, flow cytometry GFP, 3 h; median GFP as percent of DMSO wells; GFP response vs DMSO, % at 10 µM; hit rate 0.34% among 320,000; AID 2023;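 active = GFP response vs DMSO above a set limit, about the screen mean plus 3 SD, cut at about 150% in these data; inconclusive = under 70 cell events counted for the yeast strain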
CIT2 TOR yeast: modulators of TOR pathway CIT2-GFP in S. cerevisiae; S. cerevisiae CIT2-GFP strain, flow cytometry, 3 h; 100 means same as DMSO wells; GFP response vs DMSO, % at 10 µM; hit rate 0.065% among 320,000;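 active = GFP response relative to DMSO above a set limit, near the screen mean plus 3 SD, cut at about 150% in these data; inconclusive = Fewer than 70 cells measured for a yeast strain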;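 also: ratio of well median GFP fluorescence to mean of DMSO wells on the plate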
MEP2-GFP yeast: modulators of TOR pathway MEP2-GFP in S. cerevisiae | S. cerevisiae MEP2-GFP strain, flow cytometry GFP, 3 h; 100% = DMSO control level | hit rate 0.51% among 330,000 | AID 2016 | GFP response vs DMSO, % at 10 µM;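 active = GFP response versus DMSO above a set limit, roughly screen mean plus 3 SD, cut at about 180% in these data; inconclusive = fewer than 70 cells counted for a yeast strain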;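 also: median GFP fluorescence of the barcode-gated MEP2-GFP cells per well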
An asterisk follows results filed as active; [ ] = remark or other dose.

COCC(Cc1ccccc1)NC(=O)Cn1cc(C)c(=O)[nH]c1=O (configuration not stated) was read as Myeloid diff 2 inactive.
CCC(=O)c1ccc(OC(=O)Cc2ccc(OC)cc2)cc1 was read as AGP1 TOR yeast 100, Myeloid diff 2 inactive, RPL19A TOR yeast 106, LAP4 TOR yeast 82, CIT2 TOR yeast 97 and MEP2-GFP yeast 99.
`Cc1ccc(NC(=O)/C=C/c2ccc3c(c2)OCO3)nc1` gave AGP1 TOR yeast 104, Myeloid diff 2 active, RPL19A TOR yeast 110, LAP4 TOR yeast 101, CIT2 TOR yeast 106 and MEP2-GFP yeast 107.
For O=C(COc1ccc(NC(=O)c2cccs2)cc1)c1ccc(F)cc1 the results were AGP1 TOR yeast 84, Myeloid diff 2 inactive, RPL19A TOR yeast 99, LAP4 TOR yeast 87, CIT2 TOR yeast 92 and MEP2-GFP yeast 96.
C=C(C)[C@H]1CC=C(C)/C(=N/NC(=O)CNc2ccccc2OC)C1 was read as AGP1 TOR yeast inconclusive, Myeloid diff 2 inactive, RPL19A TOR yeast 31*[may fluoresce violet], LAP4 TOR yeast 119, CIT2 TOR yeast inconclusive and MEP2-GFP yeast 223*[may fluoresce violet].
Screening C[C@H]1C=C(C(=O)NC2CC2)O[C@@H](OCc2ccc(CO)cc2)C1 returned AGP1 TOR yeast 100, Myeloid diff 2 inactive, RPL19A TOR yeast 100, LAP4 TOR yeast 106, CIT2 TOR yeast 92 and MEP2-GFP yeast 103.
For CCCCC/C=C\C/C=C\C/C=C\CCCCC(=O)O the results were AGP1 TOR yeast 79, Myeloid diff 2 active, RPL19A TOR yeast 92, LAP4 TOR yeast 119, CIT2 TOR yeast 74 and MEP2-GFP yeast 94.
O=C(COC(=O)c1cc(S(=O)(=O)N2CCCC2)ccc1O)NCc1ccccc1 was read as Myeloid diff 2 inactive.
Screening CCCCSCc1ccc(C(=O)O)o1 returned AGP1 TOR yeast 101, Myeloid diff 2 active, RPL19A TOR yeast 101, LAP4 TOR yeast 99, CIT2 TOR yeast 100 and MEP2-GFP yeast 98.
CCOC(=O)C1=C(c2ccc(O)cc2)NC(=O)NC1C (configuration not stated) was read as AGP1 TOR yeast 122, Myeloid diff 2 inactive, RPL19A TOR yeast 89, LAP4 TOR yeast 128, CIT2 TOR yeast 120 and MEP2-GFP yeast 136.
Screening COc1ccccc1NC(=O)CC1C(=O)NCCN1C(=O)Nc1ccc(Cl)c(Cl)c1 (configuration not stated) returned AGP1 TOR yeast 22, Myeloid diff 2 inactive, RPL19A TOR yeast 67, LAP4 TOR yeast 87, CIT2 TOR yeast inconclusive and MEP2-GFP yeast 470*[may fluoresce violet].
`Cc1ccccc1C1C(C#N)=C2N=C(N)c3c(sc4c3CCCCC4)N2C2=C1C(=O)CC(C)(C)C2` (configuration not stated) gave AGP1 TOR yeast 97, Myeloid diff 2 active, RPL19A TOR yeast 101, LAP4 TOR yeast 102, CIT2 TOR yeast 106 and MEP2-GFP yeast 97.
Screening Cc1ccc(/C(=N\S(=O)(=O)c2ccc(Br)cc2)Nc2ccccc2C)cc1 returned AGP1 TOR yeast 107, Myeloid diff 2 inactive, RPL19A TOR yeast 108, LAP4 TOR yeast 101, CIT2 TOR yeast 113 and MEP2-GFP yeast 111.
For CCN(CC)c1ccc(/C=N/NC(=O)c2nnn(-c3nonc3N)c2-c2ccc(C)cc2)cc1 the results were AGP1 TOR yeast 20, Myeloid diff 2 inactive, RPL19A TOR yeast 33*[may fluoresce violet], LAP4 TOR yeast 81, CIT2 TOR yeast inconclusive and MEP2-GFP yeast 193*[may fluoresce violet].
For CCOc1cc(/C=C2/C(=N)N3C(=NC2=O)SN=C3S(C)(=O)=O)ccc1OS(=O)(=O)c1ccccc1 the results were AGP1 TOR yeast inconclusive, Myeloid diff 2 inactive, RPL19A TOR yeast 13*[may fluoresce violet], LAP4 TOR yeast 73, CIT2 TOR yeast inconclusive and MEP2-GFP yeast 154.
Cc1ccc(C)c2nc3sc(C(=O)N4CCCc5ccccc54)c(N)c3cc12 was read as AGP1 TOR yeast 93, Myeloid diff 2 active, RPL19A TOR yeast 93, LAP4 TOR yeast 89, CIT2 TOR yeast 99 and MEP2-GFP yeast 91.
Screening C=CCN1C(=O)S/C(=C/c2ccc(Sc3nc4ccccc4[nH]3)o2)C1=O returned AGP1 TOR yeast 95, Myeloid diff 2 inactive, RPL19A TOR yeast 102, LAP4 TOR yeast 88, CIT2 TOR yeast 93 and MEP2-GFP yeast 98.
Screening O=C(Nc1cccc(Cl)c1)NC1CC2CCC1C2 (configuration not stated) returned AGP1 TOR yeast 92, Myeloid diff 2 inactive, RPL19A TOR yeast 98, LAP4 TOR yeast 100, CIT2 TOR yeast 98 and MEP2-GFP yeast 118.
Brc1cccc(C=Nc2cccc3ncccc23)c1 was read as AGP1 TOR yeast 106, Myeloid diff 2 inactive, RPL19A TOR yeast 95, LAP4 TOR yeast 112, CIT2 TOR yeast 88 and MEP2-GFP yeast 94.
For CCOc1cc(/C=C2\C(=N)N3N=C(S(=O)(=O)CC)SC3=NC2=O)ccc1OC(=O)c1ccco1 the results were AGP1 TOR yeast 28, Myeloid diff 2 inactive, RPL19A TOR yeast 47*, LAP4 TOR yeast 79, CIT2 TOR yeast 92 and MEP2-GFP yeast 129.
`COc1ccc(CCC(=O)Nc2ccc(S(=O)(=O)Nc3ncccn3)cc2)cc1` gave AGP1 TOR yeast 96, Myeloid diff 2 inactive, RPL19A TOR yeast 94, LAP4 TOR yeast 92, CIT2 TOR yeast 91 and MEP2-GFP yeast 96.
For Cc1ccc(CNC(=O)Cn2cccc2C(=O)c2ccccc2)cc1 the results were AGP1 TOR yeast 99, Myeloid diff 2 inactive, RPL19A TOR yeast 95, LAP4 TOR yeast 104, CIT2 TOR yeast 93 and MEP2-GFP yeast 96.
For Cc1c2cc(O)c(=O)cc-2oc2cc(O)c(O)cc12 the results were AGP1 TOR yeast 107, Myeloid diff 2 active, RPL19A TOR yeast 111, LAP4 TOR yeast 136 and MEP2-GFP yeast 145.
COc1cccc(C(=O)NCC(=O)N2CCC(C)CC2)c1 was read as AGP1 TOR yeast 22, Myeloid diff 2 inactive, RPL19A TOR yeast 45*[may fluoresce violet], LAP4 TOR yeast 95, CIT2 TOR yeast inconclusive and MEP2-GFP yeast 184*[may fluoresce violet].
Screening COc1ccc(C(N)c2csc(Nc3nncc4ccccc34)n2)cc1 (configuration not stated) returned Myeloid diff 2 active.
`CCOC(=O)N1CCN(c2ccnc3cc(Cl)ccc23)CC1` gave AGP1 TOR yeast 104, Myeloid diff 2 inactive, RPL19A TOR yeast 104, LAP4 TOR yeast 94, CIT2 TOR yeast 105 and MEP2-GFP yeast 100.
For Cn1c(-c2ccccc2[N+](=O)[O-])[n+](C)c2ccccc21 the results were AGP1 TOR yeast 116, Myeloid diff 2 active, RPL19A TOR yeast 110, LAP4 TOR yeast 110, CIT2 TOR yeast 103 and MEP2-GFP yeast 104.
For COc1ccc(C2(O)CN(c3ccc(C)cc3)C3=[N+]2CCCC3)cc1 (configuration not stated) the results were AGP1 TOR yeast 113, Myeloid diff 2 inactive, RPL19A TOR yeast 99, LAP4 TOR yeast 96, CIT2 TOR yeast 126 and MEP2-GFP yeast 99.
`CCCCCCC=C1CCC(CN2CCCC2)C1=O` (configuration not stated) gave Myeloid diff 2 inactive.
